Experimental data as given in PubChem BioAssay.
Activity calls are given as the source filed them.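 Rule for the calls: active = compounds whose cell count with miR-34 switched on is under 0.7 times the count with it off; inactive = the rest.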

Experiment: viability loss with induced miR-34 in A549 – imaging, A549 dox-inducible miR-34, nuclei and caspase counts, primary screen (AID 1347080); note: test concentration not given here
Conditions: A549 miR-34 inducible, Hoechst nuclei count, 48 h
[1] = stronger effect = lower value, cell number ratio, induced over uninduced
[2] = measured here: relative caspase fold change +Dox/-Dox
[3] = measured here: total cells with miR-34 induction, stronger effect = lower value
[4] = measured here: total cells without miR-34 induction

| SMILES | fold change [1] | fold change [2] | cell count [3] | cell count [4] |
| --- | --- | --- | --- | --- |
| O=C(CCC/C=C\C[C@H]1C(=O)C[C@@H](O)[C@@H]1/C=C/[C@@H](O)CCc1ccccc1)NC(CO)CO | 0.931 (inactive) | 0.89 | 5500 | 5910 |
| CCCCCCCCCCCCCCOc1ccc(C(=O)O)o1 | 0.937 (inactive) | 1 | 5650 | 6030 |
| C=CCN(C)CCCCCCOc1ccc(C(=O)c2ccc(Br)cc2)c(F)c1 | 1.01 (inactive) | 0.704 | 5700 | 5660 |
| OC[C@H]1NC[C@H](O)[C@@H](O)[C@@H]1O | 0.965 (inactive) | 0.787 | 5000 | 5180 |
| CCCCC[C@H](O)/C=C/[C@H]1[C@H](O)CC(=O)[C@@H]1C/C=C\CCCC(=O)OC | 0.938 (inactive) | 1.71 | 5670 | 6040 |
| CCCCC[C@H](O)/C=C/[C@H]1[C@H](O)CC(=O)[C@H]1C/C=C\CCCC(=O)O | 0.969 (inactive) | 1.41 | 5730 | 5910 |
| CCCCCCCCCCCCCCCCC(=O)NCCO | 1.04 (inactive) | 0.673 | 6030 | 5800 |
| O=C(O)CCC/C=C\C[C@@H]1[C@@H](/C=C/[C@@H](O)C2CCCCC2)[C@H](O)C[C@@H]1O | 0.938 (inactive) | 1.34 | 5910 | 6300 |
| CCCCCCCCCCCCCCCCOC[C@@H](O)COP(=O)(O)O | 0.944 (inactive) | 0.298 | 5730 | 6070 |
